High-throughput results: PubChem, National Center for Advancing Translational Sciences (NCATS)
Compounds with a hit are over-represented: about 17% of the library has one in this group of screens.
TDP1 cell CPT – growth inhibition of DT40 Tdp1-/-;hTDP1 cells with camptothecin (screen for TDP1 inhibitors). 420,000 compounds, 12% hits. chicken DT40 Tdp1-/-;hTDP1 cells + 20 nM CPT, ATP luminescence, 48 h. Potency, µM (doses to about 46.2 µM), actives largely listed as inhibitors; further: nearly all actives have a fitted effect of over 55% in size
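Chicken DT40 Tdp1-/- cells complemented with human TDP1, 400 cells/well, exposed to compounds plus 20 nM camptothecin for at least 48 h at 37 C; viability read as ATP content by CellTiter-Glo luminescence.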
TDP1 inh – blocks human tyrosyl-DNA phosphodiesterase 1. recombinant TDP1, AlphaScreen DNA substrate cleavage. Q9NUW8. AID 485290. Potency, µM (series often up to 130 µM), actives largely listed as inhibitors. 350,000 compounds, 0.28% hits; further: nearly all actives have a fitted effect of over 40% in size
Target sequence (Q9NUW8 whole entry, looked up): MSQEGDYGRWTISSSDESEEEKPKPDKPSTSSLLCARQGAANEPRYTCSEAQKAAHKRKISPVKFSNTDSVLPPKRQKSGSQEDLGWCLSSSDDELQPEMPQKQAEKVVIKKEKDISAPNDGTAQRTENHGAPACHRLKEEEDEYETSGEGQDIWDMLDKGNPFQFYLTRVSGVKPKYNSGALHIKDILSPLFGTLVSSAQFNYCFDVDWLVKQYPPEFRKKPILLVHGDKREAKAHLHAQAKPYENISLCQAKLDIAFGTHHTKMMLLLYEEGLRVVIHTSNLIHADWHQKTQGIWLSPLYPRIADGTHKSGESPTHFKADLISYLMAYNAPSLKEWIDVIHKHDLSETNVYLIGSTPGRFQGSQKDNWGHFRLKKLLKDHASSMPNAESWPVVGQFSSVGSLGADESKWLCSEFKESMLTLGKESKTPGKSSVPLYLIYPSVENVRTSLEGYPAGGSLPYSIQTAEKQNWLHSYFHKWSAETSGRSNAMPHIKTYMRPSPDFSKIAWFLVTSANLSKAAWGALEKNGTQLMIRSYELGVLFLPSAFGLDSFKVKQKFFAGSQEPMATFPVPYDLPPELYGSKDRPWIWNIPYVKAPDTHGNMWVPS
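Recombinant E. coli-expressed Tdp1 (1 nM) preincubated with compound 15 min at RT, then 5'-biotin/3'-phosphotyrosine-FITC DNA substrate (15 nM) added for 5 min. AlphaScreen beads (10 ug/ml) added, 10 min RT; tyrosine-FITC cleavage read as signal loss.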
ClpP mod – qHTS Assay for Activators of ClpP | ATP-dependent Clp protease proteolytic subunit (Bacillus subtilis (strain 168)), P80244 | purified B. subtilis ClpP, FRET peptide cleavage, 20 min | Potency, µM (top dose mostly 57.5 µM) | 340,000 compounds, 1.9% hits | AID 651965, 2013; active means well fitted falling curve with a large enough effect; inconclusive means small, poorly fitted or top-dose-only effect; inactive means no such curve, though single readings can be large or run the other way; further: the source files actives as falling curves though it sought activators and does not explain the sign; nearly all actives have a fitted effect of over 65% in size
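ClpP 10 microg/mL final, pH 8 Tris/KCl buffer with BSA, glycerol, Tween-20; compound pinned in; FRET-FV substrate; RT 20 min; Ex320/Em430; ΔFRET vs ADEP 5.8 microM, DMSO, no enzyme.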
DT40 TDP1 no CPT – qHTS for Inhibitors of human tyrosyl-DNA phosphodiesterase 1 (TDP1): qHTS in cells in absence of CPT. DT40 Tdp1-/- hTDP1 cells, no CPT, ATP luminescence, 48 h. Potency, µM (top dose mostly 46.2 µM), most hits filed as inhibitors. AID 686978, 2013. 420,000 compounds, 15% hits; further: nearly all actives have a fitted effect of over 55% in size
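DT40 Tdp1-/-;hTDP1 cells, no CPT (DMSO vehicle only), 400 cells/well; compounds pin-transferred; ≥48 hr, 37 °C; CellTiter-Glo 30 min RT dark, luminescence read.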
Numbers stand for hits. Unless noted, the call rests on the fitted dose curve; in most records, active means well fitted curve in the direction sought with a large enough effect; inconclusive means small, poorly fitted or top-dose-only effect, or another doubt; inactive means no such curve, though single readings can be large; an effect the other way counts as inactive or inconclusive.

O=C(CN1CCN(Cc2ccc(Cl)cc2)CC1)N/N=C/C=C/c1ccccc1[N+](=O)[O-] was read as TDP1 cell CPT inconclusive, TDP1 inh inactive, ClpP mod inactive and DT40 TDP1 no CPT 18µM.
`COc1ccc(CNC(=O)C(c2ccc(C)o2)N(Cc2cccs2)C(=O)Cc2cccs2)cc1` (stereo not given) gave TDP1 cell CPT 29µM, TDP1 inh inactive, ClpP mod inactive and DT40 TDP1 no CPT inconclusive.
`COc1ccc(CNc2nc3c(c(=O)n(Cc4ccc(Br)cc4)c(=O)n3C)n2C)cc1` gave TDP1 cell CPT inconclusive, TDP1 inh inactive, ClpP mod inactive and DT40 TDP1 no CPT 20.6µM.
`CC(Sc1cccc2cccc(C(=O)O)c12)C(=O)O` (stereo not given) gave TDP1 cell CPT inactive, TDP1 inh inactive, ClpP mod 14µM and DT40 TDP1 no CPT inactive.
Screening O=C(COC(=O)Cn1cnc2ccccc21)Nc1cc2c(cc1Cl)C(=O)c1ccccc1C2=O returned TDP1 cell CPT 21µM, TDP1 inh inactive, ClpP mod inactive and DT40 TDP1 no CPT 16µM.
COc1ccc(N/C(C)=C/C(=S)Nc2ccccc2)cc1 was read as TDP1 cell CPT 10µM, TDP1 inh inactive, ClpP mod inactive and DT40 TDP1 no CPT inconclusive.
Screening CC(O)(c1cccnc1)c1nc(-c2cccc(F)c2)cs1 (stereo not given) returned TDP1 cell CPT inconclusive, ClpP mod inactive and DT40 TDP1 no CPT inactive.
CCn1cc(C(=O)NCc2ccc(C)cc2)c(=O)c2cc(S(=O)(=O)N3CCCCCC3)ccc21 was read as TDP1 cell CPT 14.6µM, TDP1 inh inactive, ClpP mod inactive and DT40 TDP1 no CPT 20.6µM.
For Cc1nn(C)c(C)c1S(=O)(=O)N1CCCC(C(=O)NC2CCCCCC2)C1 (stereo not given) the results were TDP1 cell CPT 18.4µM, TDP1 inh inactive, ClpP mod inactive and DT40 TDP1 no CPT inconclusive.
Screening CCn1c(=O)c([N+](=O)[O-])c(N2CCSCC2)c2ccccc21 returned TDP1 cell CPT inconclusive, TDP1 inh inactive, ClpP mod inactive and DT40 TDP1 no CPT 23µM.
Screening Cc1ccc2oc(=O)n(CCOc3ccccc3Cl)c2c1 returned TDP1 cell CPT inconclusive, TDP1 inh inactive, ClpP mod inactive and DT40 TDP1 no CPT inactive.
`COc1ccc(OC)c(/C=N/NC(=O)C(=O)N/N=C/c2cc(OC)ccc2OC)c1` gave TDP1 cell CPT inactive and DT40 TDP1 no CPT inconclusive.
`COc1ccc(NC(=O)c2c(NC(=O)Cc3ccccc3)sc3c2CCCC3)cc1` gave TDP1 cell CPT inactive, ClpP mod 28.2µM and DT40 TDP1 no CPT inactive.
Screening Cc1nn(Cc2c(Cl)cccc2Cl)c(C)c1NC(=O)c1sc2ccccc2c1Cl returned TDP1 cell CPT 18.4µM, TDP1 inh inactive, ClpP mod inactive and DT40 TDP1 no CPT 16.4µM.
`O=C(CN1CCN(Cc2ccccc2)CC1)N/N=C/C=C/c1ccccc1[N+](=O)[O-]` gave TDP1 cell CPT inactive, TDP1 inh inactive, ClpP mod inactive and DT40 TDP1 no CPT inconclusive.
`Cc1cc2c(NCC(C)O)ncnc2s1` (stereo not given) gave TDP1 cell CPT inactive, ClpP mod inactive and DT40 TDP1 no CPT inactive.
N#Cc1cccc(C(=O)C(=O)N2CCN(c3ccccc3)CC2)c1 was read as TDP1 cell CPT inactive, ClpP mod inactive and DT40 TDP1 no CPT inactive.
For O=C(CSc1nc2ccccc2nc1SCC(=O)N1CCCCC1)N1CCCCC1 the results were TDP1 cell CPT 16µM, TDP1 inh inactive, ClpP mod inactive and DT40 TDP1 no CPT inconclusive.
Screening CCCOc1ccccc1Cn1c(=O)oc2ccc(C)cc21 returned TDP1 cell CPT inconclusive, TDP1 inh inactive, ClpP mod inactive and DT40 TDP1 no CPT inactive.
Screening CCOC(=O)C1(Cc2cccc(OC)c2)CCN(CCO)CC1 returned TDP1 cell CPT inactive and DT40 TDP1 no CPT inactive.
`CCCCNC(=O)c1cc2nc(-c3ccc(OC)cc3)cc(C(F)(F)F)n2n1` gave TDP1 cell CPT inconclusive, ClpP mod inactive and DT40 TDP1 no CPT 26µM.
`CN1C(=O)[C@H]2[C@@H](/C=C/c3ccccc3)N3C(=O)CN(Cc4ccccn4)C(=O)[C@@]3(C)[C@H]2C1=O` gave TDP1 cell CPT inactive, ClpP mod inactive and DT40 TDP1 no CPT inactive.
